From PubChem BioAssay (NCATS) come the findings set out here.

Assay [1] is described as follows: BET inhibitor-based combinations targeting novel dependencies in MECOM-rearranged (r) AML: HNT-34 cell line (AID 2202234). Further: nearly all actives have a fitted effect of over 35% in size. The conditions noted are these: HNT-34 AML viability, CellTiter-Glo luminescence, 48 h; series mostly up to 46 µM. The method, boiled down:
(§1)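 Luminescent ATP readout (CellTiter-Glo, 15 min at room temperature) after 48 hr drug exposure gave viability. Dose-response curves, normalized to DMSO and empty-well controls, were summarized as area under the curve and its mean-centred Z-score.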
For orientation: ATP-based viability assays read luminescence as a measure of living cells.

Assay [2] can be described thus: BET inhibitor-based combinations targeting novel dependencies in MECOM-rearranged (r) AML: UCSD-AML1 cell line (AID 2202235). Further: nearly all actives have a fitted effect of over 40% in size. Conditions: UCSD-AML1 AML cells viability, CellTiter-Glo, 48 h; series mostly up to 46 µM. In a few lines: as §1
Assay [3] is described as follows: BET inhibitor-based combinations targeting novel dependencies in MECOM-rearranged (r) AML: AML-191 cell line (AID 2202236; further: nearly all actives have a fitted effect of over 35% in size). Conditions: AML-191 viability, CellTiter-Glo luminescence, 48 h; series mostly up to 46 µM. The method, boiled down:
(§2)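 Luminescent ATP readout (CellTiter-Glo) after 48 hr drug exposure gives viability. Curves span 11 concentrations and are normalized to DMSO and empty wells. Activity is reported as area under the curve and its Z-transform within each cell line.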

Assay [4] can be described thus: BET inhibitor-based combinations targeting novel dependencies in MECOM-rearranged (r) AML: MV-4-11 cell line (AID 2202233). Further: nearly all actives have a fitted effect of over 45% in size. The conditions noted are these: MV-4-11 AML viability, CellTiter-Glo luminescence, 48 h; series mostly up to 46 µM. In a few lines:
as §1

A short description of assay [5]: BET inhibitor-based combinations targeting novel dependencies in MECOM-rearranged (r) AML: AML-194 cell line (AID 2202237; further: nearly all actives have a fitted effect of over 40% in size). The conditions noted are these: AML-194 (MECOM-r AML) viability, CellTiter-Glo, 48 h; series mostly up to 46 µM. In a few lines: as §2

Results filed as inconclusive are left out. Activity calls are given as the source filed them. The call rests on the fitted dose curve; in most records, active means well fitted curve in the direction sought with a large enough effect; inconclusive means small, poorly fitted or top-dose-only effect, or another doubt; inactive means no such curve, though single readings can be large; an effect the other way counts as inactive or inconclusive.
Potency means the concentration at half of the fitted maximal effect.

For `CCOc1cc(CC(=O)N[C@@H](CC(C)C)c2ccccc2N2CCCCC2)ccc1C(=O)O`, the Potency result in assay [1], in assay [2] and in assay [3] was “inactive” throughout.

For `C#C[C@]1(O)CC[C@H]2[C@@H]3CCc4cc(O)ccc4[C@H]3CC[C@@]21C`, the Potency in assay [4] was 20.9 µM (active); in assay [3], 14.8 µM (active); in assay [5] it was 20.9 µM (active).

As for `O=c1oc2c(C3OCCCO3)c(O)ccc2c2c1CNCC2`, the Potency entry in assay [4], in assay [2] and in assay [5] was “inactive” each time. Moreover, in assay [3], the Potency was 18.6 µM (active).

Turning to `COc1ccc2c(c1)[C@]1(C[C@H]1c1ccc3c(/C=C/c4ccc(CN5C[C@@H](C)O[C@@H](C)C5)cc4)n[nH]c3c1)C(=O)N2`, the Potency is 1.32 µM (active) in assay [1], 18.6 µM (active) in assay [2], 0.417 µM (active) in assay [3] and 0.132 µM (active) in assay [5].

As to `CCOC(=N)c1nc2ccc3ncnc(Nc4cc(F)c(F)cc4Cl)c3c2s1`, the Potency is 16.6 µM (active) in assay [4], 5.25 µM (active) in assay [3] and 6.61 µM (active) in assay [5].

Regarding `CCN(CC)C(=O)Cc1csc(NS(=O)(=O)c2cccc(Cl)c2C)n1`, the Potency entry in assay [2] and in assay [5] was “inactive” each time.

As for `Cc1cc(Oc2ccc3nc(COc4ccc(CC5SC(=O)NC5=O)cc4)n(C)c3c2)cc(C)c1N` (configuration not stated), the Potency entry in assay [1], in assay [2] and in assay [5] was “inactive” each time.

As for `CC(=O)O[C@@]12CO[C@@H]1C[C@H](O)[C@@]1(C)C(=O)[C@H](O)C3=C(C)[C@@H](OC(=O)[C@H](O)[C@@H](NC(=O)OC(C)(C)C)c4ccccc4)C[C@@](O)([C@@H](OC(=O)c4ccccc4)[C@H]21)C3(C)C`, the Potency is 0.0042 µM (active) in assay [4], 0.0047 µM (active) in assay [2], 0.0132 µM (active) in assay [3] and 0.0148 µM (active) in assay [5].

In the case of `C=C1CC[C@@H]2[C@](C)(CO)[C@H](O)CC[C@@]2(C)[C@@H]1C/C=C1/C(=O)OC[C@H]1O`, the values for the Potency in assay [2], in assay [3] and in assay [5] were 10.5 µM (active), 5.9 µM (active) and 9.34 µM (active), respectively.

Regarding `C=C1C[C@H]2C=Nc3cc(OCCCOc4cc5c(cc4OC)C(=O)N4CC(=C)C[C@H]4C=N5)c(OC)cc3C(=O)N2C1`, the Potency result in assay [4] and in assay [2] was “inactive” throughout. Besides, the Potency in assay [5] is 0.0015 µM (active).
